In the library only some 19% were active in any assay of this set; here they are far more common.
DT40 TDP1 CPT: growth inhibition of DT40 Tdp1-/-;hTDP1 cells with camptothecin (screen for TDP1 inhibitors). chicken DT40 Tdp1-/-;hTDP1 cells + 20 nM CPT, ATP luminescence, 48 h. Potency, µM (highest dose often 46.2 µM), inactives show at the highest dose activity change, negative = growth inhibition, hits mostly inhibitors. 420,000 tested, 12% active. AID 686979; further: potency means the concentration at half of the fitted maximal effect; nearly all actives have a fitted effect of over 55% in size
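Cell growth measured by CellTiter-Glo luminescence after a minimum 48 h, 37 C compound exposure with 20 nM CPT in Tdp1-knockout DT40 cells stably expressing hTDP1, seeded 400/well; qHTS titration format.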
DT40 TDP1 no CPT: qHTS for Inhibitors of human tyrosyl-DNA phosphodiesterase 1 (TDP1): qHTS in cells in absence of CPT; 420,000 tested, 15% active; DT40 Tdp1-/- hTDP1 cells, no CPT, ATP luminescence, 48 h; Potency, µM (doses to about 46.2 µM), without a hit: at the top dose activity change, negative = growth inhibition, actives largely listed as inhibitors; further: potency means the concentration at half of the fitted maximal effect; nearly all actives have a fitted effect of over 55% in size
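Chicken DT40 Tdp1-/- cells stably complemented with human TDP1 were seeded at 400 cells/well with DMSO in place of 20 nM camptothecin. After compound pinning, cells grew at least 48 hr at 37 °C; viability read by CellTiter-Glo luminescence.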
uPA surface inh: cell surface uPA generation inhibition. Potency, µM (doses to about 38.3 µM), for inactives: top-dose activity change, negative = inhibition, usual class: inhibitors. cell surface uPA generation assay, qHTS. 330,000 tested, 0.31% active; active means well fitted inhibition curve with a large enough effect; inconclusive means small, poorly fitted or top-dose-only effect; inactive means no such curve, though single readings can be large or run the other way; tested in mouse RAW 264.7 cells; further: potency means the concentration at half of the fitted maximal effect; nearly all actives have a fitted effect of over 55% in size
HT1080 IDH1KD tx: HT-1080 IDH1 knockdown cell toxicity (counter line). AID 686971. HT-1080 IDH1 knockdown viability, ATP luminescence, 48 h. 360,000 tested, 2% active. Potency, µM (highest dose often 46.1 µM), inactives show at the top dose activity, negative = toxicity, most hits filed as cytotoxic;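 further: potency means the concentration at half of the fitted maximal effect; 0% = DMSO wells and -100% = cell-free medium wells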
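Assay cells: HT-1080 with IDH1 knockdown, 750 per well, RPMI/5% FBS. Exposure: 48 h at 37 °C following 2 h pre-incubation. Read: CellTiter-Glo luminescence; fitted concentration-response, curve class assigned.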
HT1080-NT tox: kills 2HG-producing HT-1080-NT fibrosarcoma cells | 360,000 tested, 1.6% active | AID 686970 | HT-1080-NT fibrosarcoma viability, CellTiter-Glo ATP luminescence, 48 h | Potency, µM (doses to about 46.1 µM), without a hit: at the highest dose activity, negative = less viability, usual class: cytotoxic;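 further: NT is the 2HG producing partner of a matched IDH1 knockdown line; potency means the concentration at half of the fitted maximal effect; 0% = DMSO-treated cells and -100% = media-only wells without cells; nearly all actives have a fitted effect of over 55% in size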
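750 cells/well, RPMI + 5% FBS; 2 h settle, compound pin-transfer, 48 h at 37 degrees C. CellTiter-Glo 10 min RT, luminescence. Normalized to DMSO and media-only wells.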
IL-1B inflam inh: inhibitors of inflammasome signaling (IL-1 beta secretion); 360,000 tested, 4.7% active; THP-1 LPS/ATP IL-1B secretion, AlphaLISA, 16 h; hits give low values; activity change, % at 57.5 µM; in the data active means activity change below about -50%; inconclusive means mostly about -30% to -49%
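THP-1 cells pretreated 1 hr with compounds (up to 57.5 uM final), then stimulated with LPS (250 ng/mL final) plus ATP (1.25 mM final); secreted IL-1B measured by AlphaLISA after 16 hr, decreased signal indicating inhibition.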
An asterisk follows results filed as active; [ ] = remark or other dose. Unless noted, the call rests on the fitted dose curve; in most records, active means well fitted curve in the direction sought with a large enough effect; inconclusive means small, poorly fitted or top-dose-only effect, or another doubt; inactive means no such curve, though single readings can be large; an effect the other way counts as inactive or inconclusive. Unless noted, on the % scale 0 is the no-effect control and ±100 the full control effect.

CN=C1SC(CC(=O)Nc2ccccc2F)C(=O)N1/N=C/c1ccc(O)c(OC)c1 (stereo not drawn) was read as DT40 TDP1 CPT 23µM*, DT40 TDP1 no CPT 13µM*, uPA surface inh 18%, HT1080 IDH1KD tx inconclusive, HT1080-NT tox inconclusive and IL-1B inflam inh 9.
Screening Cc1ccc2oc(=O)c3cnn(CC(=O)N4CCN(c5ccc(F)cc5)CC4)c3c2c1 returned DT40 TDP1 CPT 2% and DT40 TDP1 no CPT -13%.
`O=C(CCc1nc2ccccc2s1)N1CCN(c2ccccc2)CC1` gave DT40 TDP1 CPT -27%, DT40 TDP1 no CPT inconclusive, uPA surface inh 9%, HT1080 IDH1KD tx 6%, HT1080-NT tox 1% and IL-1B inflam inh 12.
`CCOC(=O)c1c(C)[nH]c(C(=O)N/N=C/c2ccc(OC)c(OC)c2)c1C` gave DT40 TDP1 CPT 1.2µM*, DT40 TDP1 no CPT 0.92µM*, uPA surface inh inconclusive, HT1080 IDH1KD tx inconclusive, HT1080-NT tox 14% and IL-1B inflam inh 15.
Screening COc1ccc(CCN2C(=O)N[C@@H](C(C)C)C2=O)cc1 returned DT40 TDP1 CPT 13%, DT40 TDP1 no CPT -2%, uPA surface inh -3%, HT1080 IDH1KD tx 10%, HT1080-NT tox 6% and IL-1B inflam inh 46.
`O=C(Nc1ccc2nn(-c3ccc(F)cc3)nc2c1)c1cccnc1` gave DT40 TDP1 CPT inconclusive, DT40 TDP1 no CPT inconclusive, HT1080 IDH1KD tx -5%, HT1080-NT tox -5% and IL-1B inflam inh 0.
For CCCCCCCC/C=C\CCCCCCCC(=O)NCCc1ccc(O)c(O)c1 the results were DT40 TDP1 CPT 1µM*, DT40 TDP1 no CPT 2.9µM*, uPA surface inh 3.2µM*, HT1080 IDH1KD tx 23µM*, HT1080-NT tox 4.6µM* and IL-1B inflam inh inconclusive.
CCC(=O)NC(=S)Nc1ccc(NC(=O)COc2ccc([N+](=O)[O-])cc2)cc1 was read as DT40 TDP1 CPT inconclusive, DT40 TDP1 no CPT 23µM*, uPA surface inh -10%, HT1080 IDH1KD tx -5%, HT1080-NT tox -9% and IL-1B inflam inh -14.
CCc1ccc(NC(=O)CSc2nc(N)c(NC(=O)c3ccc(F)c(F)c3)c(=O)[nH]2)cc1 was read as DT40 TDP1 CPT 0%, DT40 TDP1 no CPT 5%, uPA surface inh -1%, HT1080 IDH1KD tx 15%, HT1080-NT tox 5% and IL-1B inflam inh 2.
For Cc1coc2cc3oc(=O)c(CC(=O)NCc4cccc(Cl)c4)c(C)c3cc12 the results were DT40 TDP1 CPT inconclusive and DT40 TDP1 no CPT 21µM*.
`N=c1c(S(=O)(=O)c2ccc(Br)cc2)cc2c(=O)n3ccccc3nc2n1Cc1ccco1` gave DT40 TDP1 CPT 9.2µM*, DT40 TDP1 no CPT 6.5µM*, uPA surface inh -1%, HT1080 IDH1KD tx -2%, HT1080-NT tox -5% and IL-1B inflam inh inconclusive.
COc1cc(CN2CCCC(C(=O)Nc3cccc(-n4cccn4)c3)C2)ccc1F (stereo not drawn) was read as DT40 TDP1 CPT inconclusive, DT40 TDP1 no CPT 26µM*, uPA surface inh -5%, HT1080 IDH1KD tx inconclusive, HT1080-NT tox inconclusive and IL-1B inflam inh -66*.
O=C(N/N=C/c1cc(Br)ccc1O)c1ccccc1Cl was read as DT40 TDP1 CPT 0.65µM*, DT40 TDP1 no CPT 0.92µM*, uPA surface inh -7%, HT1080 IDH1KD tx 16µM*, HT1080-NT tox inconclusive and IL-1B inflam inh 53.
For N#CC(c1ccc(F)cc1)c1ccc(C(=O)c2ccc(F)cc2)cc1 (stereo not drawn) the results were DT40 TDP1 CPT inconclusive, DT40 TDP1 no CPT 21µM*, uPA surface inh 8%, HT1080 IDH1KD tx -13%, HT1080-NT tox -14% and IL-1B inflam inh inconclusive.
N#Cc1cc2c(nc1SCc1cccnc1)CCCCC2 was read as DT40 TDP1 CPT -24%, DT40 TDP1 no CPT -23%, uPA surface inh -11%, HT1080 IDH1KD tx 0%[9.24 µM], HT1080-NT tox -17% and IL-1B inflam inh -66*.
